Compounds without any hit were thinned out: in the full panel of roughly 83,000, 20% have a hit.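 For each line, cells grew in 96-well plates with the test compound present at a single concentration for 48 hours.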 The source made the active and inactive calls. Rule for the calls: active = growth percent below 10; inactive = the rest.
Legend:
Test in all cases: NCI-60 one-dose screen, 48 h (100 = growth as untreated, 0 = no growth, -100 = all killed)
Conditions in all cases: 10 µM unless noted
T-47D breast = tested on: T-47D breast
BT-549 breast = tested on: BT-549 breast
MDA-MB-435 melanoma = tested on: MDA-MB-435 melanoma
SW-620 colon = tested on: SW-620 colon
MCF7 breast = tested on: MCF7 breast
HCT-116 colon = tested on: HCT-116 colon
HCC-2998 colon = tested on: HCC-2998 colon
KM12 colon = tested on: KM12 colon

Measured: growth

COc1ccc(-c2nsc3c2NC(=O)CC3c2cccc(F)c2)cc1 (centres undefined)
active: MDA-MB-435 melanoma -34.1%
inactive: T-47D breast 33.7% | BT-549 breast 50.3% | SW-620 colon 18% | MCF7 breast 26.4% | HCT-116 colon 22.9% | HCC-2998 colon 78.5% | KM12 colon 16.7%

Nc1nc(N)c2cc(CNc3ccc(Cl)c(Cl)c3)ccc2n1
inactive: BT-549 breast 59.1%
active: T-47D breast -52.6% | MDA-MB-435 melanoma -1.48% | SW-620 colon -80.3% | MCF7 breast -74.8% | HCT-116 colon -88.8% | HCC-2998 colon -70.3% | KM12 colon -15.9%

O=C(Nc1cccc(Cl)c1)Nc1cc(C(F)(F)F)ccc1Cl
active: T-47D breast 5.15% | MDA-MB-435 melanoma 8.14% | SW-620 colon -16.1% | HCT-116 colon -13.3% | KM12 colon -45.1%
inactive: BT-549 breast 25.8% | MCF7 breast 16.1% | HCC-2998 colon 13.2%

COc1ccc(-c2nn(-c3cccc(Cl)c3)cc2/C=C2\C(=N)N(c3ccccc3)N=C2N)cc1
inactive: T-47D breast 28.6% | BT-549 breast 101% | MDA-MB-435 melanoma 31.3% | SW-620 colon 32.5% | MCF7 breast 26.6% | HCT-116 colon 51.3%
active: HCC-2998 colon 0.0499% | KM12 colon -25.2%

Cc1nc2ccc(Nc3nc(NCCN4CCOCC4)nc(Nc4ccc(F)cc4)n3)cc2n1Cc1ccccc1
inactive: T-47D breast 53% | BT-549 breast 49.9% | MDA-MB-435 melanoma 52.2% | SW-620 colon 42.4% | MCF7 breast 33.6% | HCT-116 colon 27.9% | HCC-2998 colon 44.5% | KM12 colon 43.4%

CCOC(=O)c1ccc(N(CCC(=O)O)C(C)=O)cc1
inactive: T-47D breast 112% | BT-549 breast 94.9% | MDA-MB-435 melanoma 122% | SW-620 colon 106% | MCF7 breast 99.9% | HCT-116 colon 104% | HCC-2998 colon 113% | KM12 colon 117%

COc1ccc2c(c1)CCCC21C(=O)Nc2c(Cl)cccc21 (centres undefined)
inactive: T-47D breast 87.6% | BT-549 breast 91% | SW-620 colon 42.8% | MCF7 breast 81.8% | HCT-116 colon 49.5% | HCC-2998 colon 88.3% | KM12 colon 61.3%
active: MDA-MB-435 melanoma -11.8%

O=C(Nc1ccc(Cl)c(C(F)(F)F)c1)c1ccc(Nc2ccc(Cl)nn2)cc1
inactive: T-47D breast 28.6% | BT-549 breast 37.2% | MDA-MB-435 melanoma 80.2% | SW-620 colon 96.8% | MCF7 breast 53% | HCT-116 colon 53.5% | HCC-2998 colon 67.4% | KM12 colon 51.1%

CCc1oc2ccccc2c1C(=O)c1cc(I)c(O)c(I)c1
active: MDA-MB-435 melanoma -25.9%
inactive: T-47D breast 98.9% | BT-549 breast 39.3% | SW-620 colon 19.2% | MCF7 breast 33.8% | HCT-116 colon 22.3% | HCC-2998 colon 53.3% | KM12 colon 27.2%

C=CCn1c(SCC(=O)Nc2ccc(C(=O)/C=C/c3ccccc3)cc2)nnc1-c1ccc(OC)c(OC)c1
inactive: T-47D breast 50.6% | BT-549 breast 59.5% | MDA-MB-435 melanoma 69.3% | SW-620 colon 100% | MCF7 breast 16.5% | HCC-2998 colon 85.3% | KM12 colon 57.3%
active: HCT-116 colon -91.7%

CC(C)[C@H](CN)NC[C@H](C)NS(=O)(=O)c1ccc(C(C)(C)C)cc1
inactive: T-47D breast 80.5% | BT-549 breast 81.2% | MDA-MB-435 melanoma 99.7% | SW-620 colon 94.2% | MCF7 breast 90.2% | HCT-116 colon 86.2% | HCC-2998 colon 105% | KM12 colon 101%

CNC(=O)c1cc(Oc2ccc(NC(=O)c3nc(S(C)(=O)=O)sc3-c3ccc(F)cc3)cc2)ccn1
inactive: T-47D breast 26.3% | BT-549 breast 105% | MDA-MB-435 melanoma 98.2% | SW-620 colon 104% | MCF7 breast 29.5% | HCT-116 colon 85.3% | HCC-2998 colon 80.2% | KM12 colon 25.3%

Clc1ccc(-c2nc(Br)cn3ccnc23)cc1
inactive: T-47D breast 54.4% | BT-549 breast 84.1% | MDA-MB-435 melanoma 111% | SW-620 colon 91.5% | MCF7 breast 64.1% | HCT-116 colon 77.8% | HCC-2998 colon 104% | KM12 colon 86.6%

CCOC(=O)Nc1ccc2nc(-c3cscn3)[nH]c2c1
active: MDA-MB-435 melanoma -40.5%
inactive: T-47D breast 44.5% | BT-549 breast 48.6% | SW-620 colon 19.8% | MCF7 breast 34% | HCT-116 colon 21.6% | HCC-2998 colon 65.7% | KM12 colon 34.3%

Cc1cc(Cl)c2ccc(N(C)C)cc2n1
inactive: T-47D breast 90.7% | BT-549 breast 111% | MDA-MB-435 melanoma 102% | SW-620 colon 99.5% | MCF7 breast 92.1% | HCT-116 colon 105% | HCC-2998 colon 101% | KM12 colon 104%

COc1cc(C2C=C(C)N=C3SC=NN32)cc(OC)c1OC (centres undefined)
inactive: T-47D breast 109% | BT-549 breast 141% | MDA-MB-435 melanoma 104% | SW-620 colon 105% | MCF7 breast 98.9% | HCT-116 colon 111% | HCC-2998 colon 102% | KM12 colon 107%

CC(C)N=C1CCCC1C(=S)SSC(=S)C1CCCC1=NC(C)C (centres undefined)
inactive: T-47D breast 47% | BT-549 breast 82.2% | MDA-MB-435 melanoma 61.7% | SW-620 colon 74.9% | MCF7 breast 56.9% | HCT-116 colon 51.4% | HCC-2998 colon 116% | KM12 colon 101%

COc1cccc2nc(Nc3cccc(NC(=O)c4cc(N5CCOCC5)cc(C(F)(F)F)c4)c3)ccc12
inactive: T-47D breast 42.4% | BT-549 breast 78.6% | MDA-MB-435 melanoma 55.3% | SW-620 colon 95.8% | MCF7 breast 45.2% | HCT-116 colon 41.9% | HCC-2998 colon 76.9% | KM12 colon 52.3%

Cc1ccc(NC(=O)Cn2nncc2CN2C(=O)CSC2=O)cc1C
inactive: T-47D breast 98.7% | BT-549 breast 98.8% | MDA-MB-435 melanoma 100% | SW-620 colon 99.3% | MCF7 breast 92% | HCT-116 colon 102% | HCC-2998 colon 92.5% | KM12 colon 105%

CCCCCCCCCCCCCCCc1cc(O)ccc1[N+](=O)[O-]
inactive: T-47D breast 61.2% | BT-549 breast 76.4% | MDA-MB-435 melanoma 96.8% | SW-620 colon 93.1% | MCF7 breast 66% | HCT-116 colon 64.7% | HCC-2998 colon 104% | KM12 colon 89.3%

COC(=O)c1cc(Cl)cc([N+](=O)[O-])c1O
inactive: T-47D breast 101% | BT-549 breast 108% | MDA-MB-435 melanoma 99.3% | SW-620 colon 102% | MCF7 breast 113% | HCT-116 colon 101% | HCC-2998 colon 104% | KM12 colon 109%

COc1cc2nccc(Oc3ccc(NC(=O)C4(C(=O)Nc5ccc(F)cc5)CC4)cc3)c2cc1O
inactive: T-47D breast 55.3% | BT-549 breast 79.9% | MDA-MB-435 melanoma 52.6% | SW-620 colon 34.4% | MCF7 breast 51.2% | HCT-116 colon 52% | HCC-2998 colon 79.3% | KM12 colon 22.5%

Oc1ccc(Cl)cc1-c1cc(-c2ccccc2Cl)[nH]n1
active: MCF7 breast 9.57%
inactive: T-47D breast 11.1% | BT-549 breast 76.2% | MDA-MB-435 melanoma 48.1% | SW-620 colon 74.7% | HCT-116 colon 55.8% | HCC-2998 colon 31.1% | KM12 colon 19.7%

CC(C)=CCC[C@H](C)c1ccc(C)c2c1OCN(CCO)C2
inactive: T-47D breast 70% | BT-549 breast 95.8% | MDA-MB-435 melanoma 101% | SW-620 colon 100% | MCF7 breast 83.9% | HCT-116 colon 71.8% | HCC-2998 colon 84.4% | KM12 colon 103%

O=C(OCc1ccc2c(Br)cc(Br)c(O)c2n1)c1cc2ccccc2[nH]1
active: T-47D breast -69.5% | BT-549 breast -84.3% | MDA-MB-435 melanoma -80.6% | SW-620 colon -69.2% | MCF7 breast -35.5% | HCT-116 colon -72.9% | HCC-2998 colon -77.7% | KM12 colon -19%

Nc1ccc(N(O)/C=C2\C=CC=CC2=O)cc1N
inactive: T-47D breast 78.8% | BT-549 breast 103% | MDA-MB-435 melanoma 97.7% | SW-620 colon 105% | MCF7 breast 115% | HCT-116 colon 85.1% | HCC-2998 colon 93.4% | KM12 colon 83.3%

CCCc1n(Cc2ccc3ccccc3n2)cc[n+]1Cc1ccc2ccccc2n1
active: T-47D breast 7.17% | MDA-MB-435 melanoma 7.6%
inactive: BT-549 breast 13.9% | SW-620 colon 36.7% | MCF7 breast 15.3% | HCT-116 colon 22.9% | HCC-2998 colon 26.2% | KM12 colon 15.7%

CCOC(=O)C(Nc1ccccc1)C(=O)OCC
inactive: T-47D breast 102% | BT-549 breast 95.1% | MDA-MB-435 melanoma 110% | SW-620 colon 111% | MCF7 breast 95.8% | HCT-116 colon 101% | HCC-2998 colon 103% | KM12 colon 115%

O=c1[nH]c2cc(Cl)c(Cl)cc2o1
inactive: T-47D breast 121% | BT-549 breast 132% | MDA-MB-435 melanoma 103% | SW-620 colon 98.9% | MCF7 breast 105% | HCT-116 colon 98.9% | HCC-2998 colon 117% | KM12 colon 111%

COc1cc(NC(C)CCCN)c2ncccc2c1Oc1ccc(Cl)cc1 (centres undefined)
inactive: T-47D breast 76.8% | BT-549 breast 86.2% | MDA-MB-435 melanoma 90.7% | SW-620 colon 73.5% | MCF7 breast 71.3% | HCT-116 colon 58.3% | HCC-2998 colon 49.8% | KM12 colon 69.2%

COc1ccc(C(=O)c2c(N)nc3n2CCCC3)cc1OC
inactive: T-47D breast 101% | BT-549 breast 93.9% | MDA-MB-435 melanoma 104% | SW-620 colon 101% | MCF7 breast 99% | HCT-116 colon 91.9% | HCC-2998 colon 114% | KM12 colon 101%

CCN(CC)CCCC(C)Nc1cnc(C(=O)Nc2cccc3ccc(OC)nc23)cn1 (centres undefined)
inactive: T-47D breast 83.9% | BT-549 breast 83.2% | MCF7 breast 20.1% | HCC-2998 colon 90.9% | KM12 colon 36.3%
active: MDA-MB-435 melanoma -58.2% | SW-620 colon 2.12% | HCT-116 colon -36%

COc1cc(NC(C)CCCN)c2ncccc2c1Sc1ccc(Cl)cc1 (centres undefined)
active: SW-620 colon -69.1%
inactive: T-47D breast 58.7% | BT-549 breast 90.9% | MDA-MB-435 melanoma 55.7% | MCF7 breast 26% | HCT-116 colon 23.9% | HCC-2998 colon 12.3% | KM12 colon 34.4%

From PubChem BioAssay (NCI)
